Our source for the log2 fold change values is the supplement of paper PMC10849652.

Experiment in all cases: log2 fold change, soluble protein after heating vs DMSO (PISA); higher = thermal stabilisation; K562 cells, 10 uM, 30 min; active = over 0.2 and 3.5 SD of the protein, either way, in both replicates (recomputed)
Compound in experiment [1]: CS(=O)(=O)c1ccc(-c2cnc(N)c(C(=O)Nc3ccccc3)n2)cc1
Put shortly:
(§1)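 Thermal stability values are relative to control samples and come from duplicates. They are expressed as log2 fold changes. For measurement, K562 cells (2×10^6 cells/mL) received 10 μM compound for 30 min, and aliquots were heated for 3 min over 48°C-58°C, pooled, and extracted at 4°C in PBS with 0.5% NP-40. Soluble protein, the supernatant after 21,000xg for 90 min, was quantified by TMTpro 16plex LC-MS/MS with equalised channel sums.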

Compound in another experiment: C[C@@H](Oc1cc(-c2cnn(C3CCNCC3)c2)cnc1N)c1c(Cl)ccc(F)c1Cl [crizotinib]
Put shortly: as §1

Compound in experiment [2]: C[C@@H]1COCCN1C2=NC(=NC(=C2)C3(CC3)S(=O)(=O)C)C4=C5C=CNC5=CC=C4
The procedure, abridged:
as §1

Compound in experiment [3]: C[C@H](C1=CC=C(C=C1)C(=O)NC2=C3C=CNC3=NC=C2)N
Put shortly:
as §1

Compound in a further experiment: C[C@H](Nc1ncnc2nc[nH]c12)c1cc2cccc(Cl)c2c(=O)n1-c1ccccc1 [duvelisib]
Put shortly:
as §1

Compound in another experiment: Cc1cc(Nc2cc(CN3CCOCC3)c3nc(C)c(Cc4ccc(Cl)cc4F)n3n2)n[nH]1 [gandotinib]
The procedure, abridged:
as §1

Compound in the next experiment: Cc1cc(Nc2cc(N3CCN(C)CC3)nc(Sc3ccc(NC(=O)C4CC4)cc3)n2)n[nH]1 [tozasertib]
Put shortly:
as §1

Compound in experiment [4]: Cc1cc(SCc2sc(-c3ccc(C(F)(F)F)cc3)nc2C)ccc1OCC(=O)O
Put shortly: as §1

Compound in a further experiment: Cc1ccc(-n2nc(C(C)(C)C)cc2NC(=O)Nc2ccc(OCCN3CCOCC3)c3ccccc23)cc1 [doramapimod]
The procedure, abridged: as §1

Compound in another experiment: Cc1ccc(C(=O)N(CCCN)[C@@H](c2nc3cc(Cl)ccc3c(=O)n2Cc2ccccc2)C(C)C)cc1 [ispinesib]
Put shortly: as §1

Compound in the next experiment: Cc1ccc(NC(=O)c2ccc(CN3CC[C@H](N(C)C)C3)c(C(F)(F)F)c2)cc1Nc1nccc(-c2cncnc2)n1 [bafetinib]
The procedure, abridged: as §1

Compound in experiment [5]: Cc1cccc(CC(=O)N2CCc3c2ccc(-c2cn(C)c4ncnc(N)c24)c3F)n1
Put shortly: as §1

Compound in a further experiment: Cc1cn(-c2cc(NC(=O)c3ccc(C)c(Nc4nccc(-c5cccnc5)n4)c3)cc(C(F)(F)F)c2)cn1 [nilotinib]
Put shortly: as §1

Compound in experiment [6]: Cc1nc(Nc2n[nH]c3c2CN(C(=O)N[C@H](CN(C)C)c2ccccc2)C3(C)C)c2sccc2n1
Put shortly:
as §1

Compound in the next experiment: Cc1nc(Nc2ncc(C(=O)Nc3c(C)cccc3Cl)s2)cc(N2CCN(CCO)CC2)n1 [dasatinib]
The procedure, abridged: as §1

Compound in experiment [7]: Cc1ncc(-c2ccnc(Nc3ccc(S(C)(=O)=O)cc3)n2)n1C(C)C
The procedure, abridged: as §1

Compound in experiment [8]: Cn1cc(-c2ccc3c(c2)CCN3C(=O)Cc2cccc(C(F)(F)F)c2)c2c(N)ncnc21
Put shortly: as §1

Compound in experiment [9]: Cn1cc(-c2ccc3nnc(C(F)(F)c4ccc5ncccc5c4)n3n2)cn1
The procedure, abridged:
as §1

Compound in the next experiment: Cn1cncc1[C@@](N)(c1ccc(Cl)cc1)c1ccc2c(c1)c(-c1cccc(Cl)c1)cc(=O)n2C [tipifarnib]
The procedure, abridged:
as §1

Compound in the next experiment: FC(F)(F)c1ccc(/C=C/c2nc(COc3ccc(CCCCn4ccnn4)cc3)co2)cc1 [mubritinib]
The procedure, abridged: as §1

The full data set covers some 7,900 targets. This sample favours those with a hit. About 0.6% of all pairs of compound and target were hits. A number with no mark means an inactive call.

Chain of UniProt Q32MZ4 (Q32MZ4 whole entry, looked up): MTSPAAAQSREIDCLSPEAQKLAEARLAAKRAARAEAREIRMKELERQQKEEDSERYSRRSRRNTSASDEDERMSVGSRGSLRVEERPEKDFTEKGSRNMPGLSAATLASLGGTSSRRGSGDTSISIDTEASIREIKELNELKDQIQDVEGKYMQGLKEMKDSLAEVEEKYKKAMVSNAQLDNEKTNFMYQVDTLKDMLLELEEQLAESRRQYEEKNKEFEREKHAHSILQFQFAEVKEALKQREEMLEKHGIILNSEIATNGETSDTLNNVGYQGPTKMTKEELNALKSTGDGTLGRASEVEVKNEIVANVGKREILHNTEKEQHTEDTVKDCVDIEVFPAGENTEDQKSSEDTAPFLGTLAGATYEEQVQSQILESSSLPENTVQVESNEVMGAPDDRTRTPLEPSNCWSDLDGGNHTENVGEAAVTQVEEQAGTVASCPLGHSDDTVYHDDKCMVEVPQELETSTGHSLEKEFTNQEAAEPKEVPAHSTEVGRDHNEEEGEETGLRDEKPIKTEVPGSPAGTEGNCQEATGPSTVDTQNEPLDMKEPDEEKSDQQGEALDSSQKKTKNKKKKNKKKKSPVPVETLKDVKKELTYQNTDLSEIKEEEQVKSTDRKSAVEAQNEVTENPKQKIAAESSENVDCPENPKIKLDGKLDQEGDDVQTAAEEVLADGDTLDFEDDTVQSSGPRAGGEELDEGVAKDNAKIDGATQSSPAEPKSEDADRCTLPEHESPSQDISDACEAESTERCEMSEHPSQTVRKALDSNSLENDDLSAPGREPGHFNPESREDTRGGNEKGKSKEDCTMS
Chain of UniProt A8MWY0 (A8MWY0 whole entry, looked up): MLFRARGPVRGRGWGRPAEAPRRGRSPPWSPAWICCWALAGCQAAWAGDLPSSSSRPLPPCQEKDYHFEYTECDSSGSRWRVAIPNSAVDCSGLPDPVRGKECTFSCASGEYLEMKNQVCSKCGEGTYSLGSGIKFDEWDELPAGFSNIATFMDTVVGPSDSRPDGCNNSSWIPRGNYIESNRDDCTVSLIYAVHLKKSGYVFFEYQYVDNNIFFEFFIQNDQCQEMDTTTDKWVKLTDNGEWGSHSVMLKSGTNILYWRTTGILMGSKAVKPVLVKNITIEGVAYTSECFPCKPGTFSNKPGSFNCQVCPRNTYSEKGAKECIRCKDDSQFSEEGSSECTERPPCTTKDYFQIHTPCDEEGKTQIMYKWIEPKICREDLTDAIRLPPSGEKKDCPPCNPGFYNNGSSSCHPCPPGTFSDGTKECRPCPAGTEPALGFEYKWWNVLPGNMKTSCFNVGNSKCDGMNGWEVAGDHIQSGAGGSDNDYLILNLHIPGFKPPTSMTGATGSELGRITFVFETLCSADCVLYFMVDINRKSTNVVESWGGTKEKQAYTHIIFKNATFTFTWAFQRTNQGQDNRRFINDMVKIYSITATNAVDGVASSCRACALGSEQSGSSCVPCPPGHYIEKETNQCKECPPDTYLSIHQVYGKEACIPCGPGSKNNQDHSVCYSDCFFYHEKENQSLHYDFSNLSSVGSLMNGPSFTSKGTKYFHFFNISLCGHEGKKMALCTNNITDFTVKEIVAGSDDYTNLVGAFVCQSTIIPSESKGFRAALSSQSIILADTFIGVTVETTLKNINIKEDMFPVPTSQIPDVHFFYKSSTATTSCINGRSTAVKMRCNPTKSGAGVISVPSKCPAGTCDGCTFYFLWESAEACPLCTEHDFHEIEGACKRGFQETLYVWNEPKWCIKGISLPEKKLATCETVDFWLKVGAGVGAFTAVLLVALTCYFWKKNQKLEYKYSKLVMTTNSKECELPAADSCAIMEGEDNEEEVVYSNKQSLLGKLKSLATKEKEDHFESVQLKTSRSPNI
Chain of UniProt P49137 (P49137 whole entry, looked up): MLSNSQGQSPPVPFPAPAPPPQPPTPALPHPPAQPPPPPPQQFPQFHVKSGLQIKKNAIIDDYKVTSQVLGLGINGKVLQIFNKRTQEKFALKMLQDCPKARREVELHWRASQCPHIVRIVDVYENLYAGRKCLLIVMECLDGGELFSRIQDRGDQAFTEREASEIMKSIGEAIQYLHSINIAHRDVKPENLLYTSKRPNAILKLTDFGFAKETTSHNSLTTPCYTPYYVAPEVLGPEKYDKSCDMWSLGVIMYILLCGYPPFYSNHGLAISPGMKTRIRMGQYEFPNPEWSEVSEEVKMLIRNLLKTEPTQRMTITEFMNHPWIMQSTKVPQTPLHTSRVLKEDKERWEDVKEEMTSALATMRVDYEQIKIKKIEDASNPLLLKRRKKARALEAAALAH
Chain of UniProt A1L0T0 (A1L0T0 whole entry, looked up): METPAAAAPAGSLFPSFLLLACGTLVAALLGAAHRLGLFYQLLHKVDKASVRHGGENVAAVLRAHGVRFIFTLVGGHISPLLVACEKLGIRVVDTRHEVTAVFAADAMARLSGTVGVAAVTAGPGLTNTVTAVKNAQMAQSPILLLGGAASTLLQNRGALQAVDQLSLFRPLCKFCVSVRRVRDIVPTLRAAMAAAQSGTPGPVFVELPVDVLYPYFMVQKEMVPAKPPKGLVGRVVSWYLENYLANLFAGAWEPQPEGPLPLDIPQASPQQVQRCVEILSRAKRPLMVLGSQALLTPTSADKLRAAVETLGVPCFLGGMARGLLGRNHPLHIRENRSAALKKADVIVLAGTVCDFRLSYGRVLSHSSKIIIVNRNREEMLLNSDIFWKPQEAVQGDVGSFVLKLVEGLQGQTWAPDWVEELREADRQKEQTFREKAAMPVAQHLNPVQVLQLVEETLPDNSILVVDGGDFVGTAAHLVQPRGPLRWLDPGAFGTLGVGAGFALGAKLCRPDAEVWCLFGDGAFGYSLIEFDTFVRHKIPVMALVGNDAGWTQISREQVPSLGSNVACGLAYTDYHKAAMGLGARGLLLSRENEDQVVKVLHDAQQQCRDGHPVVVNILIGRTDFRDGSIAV
Chain of UniProt P10620 (P10620 whole entry, looked up): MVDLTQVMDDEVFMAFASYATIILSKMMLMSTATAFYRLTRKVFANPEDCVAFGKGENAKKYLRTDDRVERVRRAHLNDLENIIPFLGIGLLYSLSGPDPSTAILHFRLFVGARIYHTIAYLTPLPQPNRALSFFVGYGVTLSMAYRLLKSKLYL
Chain of UniProt P45984 (P45984 whole entry, looked up): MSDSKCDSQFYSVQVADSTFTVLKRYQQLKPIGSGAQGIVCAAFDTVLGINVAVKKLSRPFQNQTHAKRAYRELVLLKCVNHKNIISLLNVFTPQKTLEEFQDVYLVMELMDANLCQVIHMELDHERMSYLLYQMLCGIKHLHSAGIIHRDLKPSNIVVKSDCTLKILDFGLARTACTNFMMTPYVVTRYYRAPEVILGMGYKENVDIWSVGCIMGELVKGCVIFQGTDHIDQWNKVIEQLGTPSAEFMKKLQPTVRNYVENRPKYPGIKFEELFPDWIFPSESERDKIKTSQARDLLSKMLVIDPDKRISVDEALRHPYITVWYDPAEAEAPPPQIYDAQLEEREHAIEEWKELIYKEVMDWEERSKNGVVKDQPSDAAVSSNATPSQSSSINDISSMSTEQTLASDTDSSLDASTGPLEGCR
Chain of UniProt P45983 (P45983 whole entry, looked up): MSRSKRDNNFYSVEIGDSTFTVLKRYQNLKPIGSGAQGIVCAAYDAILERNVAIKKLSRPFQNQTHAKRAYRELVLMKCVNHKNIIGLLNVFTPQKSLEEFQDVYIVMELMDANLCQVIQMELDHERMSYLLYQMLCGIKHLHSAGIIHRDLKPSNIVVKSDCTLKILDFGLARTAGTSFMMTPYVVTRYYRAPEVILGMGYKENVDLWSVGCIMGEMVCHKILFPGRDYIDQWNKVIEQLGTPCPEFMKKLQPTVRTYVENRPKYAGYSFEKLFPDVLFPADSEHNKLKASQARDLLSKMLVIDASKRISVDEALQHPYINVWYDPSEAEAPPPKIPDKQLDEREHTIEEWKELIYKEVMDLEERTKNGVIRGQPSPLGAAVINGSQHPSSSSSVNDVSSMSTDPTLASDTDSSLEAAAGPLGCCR

With MAPK9 (UniProt P45984), the log2 fold change was 0.006 in experiment [1]; -0.042 with crizotinib; 0.054 in experiment [2]; -0.068 in [3]; 0.023 with duvelisib; -0.018 in the experiment with gandotinib. In addition, the log2 fold change in the experiment with tozasertib is -0.013; in experiment [4], -0.041; with doramapimod, 0.145; with ispinesib, 0.01; with bafetinib, -0.112; in [5], 0.003. Besides, the log2 fold change in the experiment with nilotinib is -0.023; in experiment [6] it was 0.047; with dasatinib it was -0.044; in experiment [7], 0.134; in experiment [8], 0.042; in [9] it was 0.04. The figures for the log2 fold change with tipifarnib and with mubritinib were 0.015 and -0.059, respectively.
As to MGST1 (UniProt P10620), the log2 fold change in experiment [1] is -0.006; with crizotinib, 0.152; in experiment [2], -0.01; in [3], -0.257 (active); with duvelisib, -0.042; in the experiment with gandotinib, 0.044. The log2 fold change with tozasertib was -0.111; in [4], -0.123; with doramapimod, -0.053; with ispinesib, -0.027; in the experiment with bafetinib it was -0.001; in experiment [5] it was -0.053. The log2 fold change with nilotinib was -0.006; in experiment [6], 0.078; with dasatinib it was 0.084; in experiment [7], -0.039; in experiment [8] it was -0.013; in experiment [9], 0.014. Moreover, the log2 fold change is 0.131 with tipifarnib and -0.005 with mubritinib.
Turning to MAPKAPK2 (UniProt P49137), the log2 fold change is -0.032 in experiment [1]; -0.082 with crizotinib; 0.035 in experiment [2]; -0.019 in experiment [3]; 0.006 with duvelisib; -0.066 with gandotinib. In addition, the log2 fold change with tozasertib is -0.018; in experiment [4] it was 0.006; with doramapimod it was 0.147; in the experiment with ispinesib, -0.003; with bafetinib, 0.125; in [5] it was 0.017. Moreover, the log2 fold change with nilotinib is 0.145; in [6], 0.045; with dasatinib it was -0.086; in experiment [7] it was -0.011; in experiment [8], -0.014; in experiment [9] it was -0.022. Further, the log2 fold change with tipifarnib was -0.022; in the experiment with mubritinib, -0.009.
As to KIAA1324L (UniProt A8MWY0), the log2 fold change in experiment [1] was 0.081; in the experiment with crizotinib it was -0.125; in experiment [2], 0.06; in experiment [3], 0.062; with duvelisib it was -0.027; with gandotinib it was 0.076. The log2 fold change with tozasertib is -0.036; in experiment [4] it was -0.057; with doramapimod it was 0.051; with ispinesib, -0.124; with bafetinib, -0.099; in experiment [5], 0.022. Further, the log2 fold change with nilotinib is 0.042; in [6], -0.031; in the experiment with dasatinib, 0.025; in experiment [7], -0.003; in [8] it was 0.022; in experiment [9], 0.029. For the same target, the values for the log2 fold change in the experiment with tipifarnib and with mubritinib were 0.047 and 0.091, respectively.
In the case of MAPK8 isoform 3 (UniProt P45983), the log2 fold change was 0.003 in [1]; -0.08 with crizotinib; 0.092 in experiment [2]; -0.096 in experiment [3]; 0.018 with duvelisib; 0.254 with gandotinib. The log2 fold change with tozasertib was -0.127; in experiment [4], 0.096; in the experiment with doramapimod, -0.019; in the experiment with ispinesib, -0.008; with bafetinib it was -0.011; in [5], -0.048. The log2 fold change in the experiment with nilotinib was 0.022; in [6], 0.415 (active); in the experiment with dasatinib, -0.318; in experiment [7] it was 0.495 (active); in experiment [8], 0.047; in [9] it was -0.058. The values for the log2 fold change with tipifarnib and in the experiment with mubritinib were 0.001 and -0.179, respectively.
For ILVBL (UniProt A1L0T0), the log2 fold change in experiment [1] was 0.055; with crizotinib, 0; in [2] it was 0.058; in experiment [3], 0.061; with duvelisib, 0.106; with gandotinib, 0.02. Moreover, the log2 fold change with tozasertib is -0.067; in experiment [4], -0.005; in the experiment with doramapimod it was -0.003; with ispinesib, 0.213 (active); with bafetinib, 0.065; in experiment [5], -0.049. Further, the log2 fold change is 0.074 in the experiment with nilotinib; 0.011 in [6]; -0.09 in the experiment with dasatinib; -0.025 in experiment [7]; 0.247 in experiment [8]; -0.005 in experiment [9]. For the same target, the log2 fold change is -0.047 in the experiment with tipifarnib and 0.041 in the experiment with mubritinib.
With LRRFIP1 (UniProt Q32MZ4), the log2 fold change in experiment [1] is -0.005; with crizotinib, 0.037; in experiment [2], 0; in [3] it was 0.025; with duvelisib, 0.011; with gandotinib it was 0.056. For the same target, the log2 fold change in the experiment with tozasertib is -0.027; in [4], -0.059; in the experiment with doramapimod it was -0.025; with ispinesib it was -0.019; with bafetinib, -0.034; in experiment [5], -0.043. The log2 fold change in the experiment with nilotinib is 0.008; in experiment [6] it was 0.002; with dasatinib, 0.038; in experiment [7], -0.016; in [8], 0.024; in [9], 0.013. Besides, the log2 fold change in the experiment with tipifarnib is 0.016; with mubritinib it was 0.035.
